Test results from PubChem BioAssay (NCATS).
Records with an inconclusive call do not appear. The source made the active and inactive calls. The call rests on the fitted dose curve; in most records, active means well fitted curve in the direction sought with a large enough effect; inconclusive means small, poorly fitted or top-dose-only effect, or another doubt; inactive means no such curve, though single readings can be large; an effect the other way counts as inactive or inconclusive.

Key:
[1] = Primary redox qHTS assay for identification of artifact compounds. (AID 1845223)
How it was run: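 Redox-cycling detection via DTT (250 uM final) oxidation coupled to Amplex Red (25 uM)/HRP (250 mU/mL) in HBSS. 15 min preincubation plus 30 min after DTT, room temperature. Ex/Em 525/598 nm; 4-parameter Hill fit against DMSO and 10 uM DA3003.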

[2] = Quantitative High-Throughput drug screen in 47 multiple myeloma cell lines against the NCATS MIPE library collection: FR4_PLB cell viability assay (AID 1918924; further: nearly all actives have a fitted effect of over 35% in size; further: potency means the concentration at half of the fitted maximal effect)
How it was run: (§1)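 We plated 500 myeloma cells per well, pinned in MIPE 4.0 compounds, and incubated for 48 hours at 37C. ATP was then quantified with CellTiter-Glo, with DMSO and media-only wells defining 100% and 0%.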

[3] = Quantitative High-Throughput drug screen in 47 multiple myeloma cell lines against the NCATS MIPE library collection: Delta47_JCRB cell viability assay (AID 1918925; further: nearly all actives have a fitted effect of over 45% in size; further: potency means the concentration at half of the fitted maximal effect)
How it was run: (§2)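 Approved and investigational drugs from MIPE 4.0 were added by pin tool to 500 cells per well. After 48 hours at 37C, ATP-based CellTiter-Glo luminescence indicated remaining viability.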

[4] = Quantitative High-Throughput drug screen in 47 multiple myeloma cell lines against the NCATS MIPE library collection: EJM_DSMZ cell viability assay (AID 1918926; further: nearly all actives have a fitted effect of over 30% in size; further: potency means the concentration at half of the fitted maximal effect)
How it was run: as §2

[5] = Quantitative High-Throughput drug screen in 47 multiple myeloma cell lines against the NCATS MIPE library collection: AMO1_DSMZ cell viability assay (AID 1918927; further: nearly all actives have a fitted effect of over 30% in size; further: potency means the concentration at half of the fitted maximal effect)
How it was run: as §2

[6] = Quantitative High-Throughput drug screen in 47 multiple myeloma cell lines against the NCATS MIPE library collection: ARP1_JJKsccF8 cell viability assay (AID 1918928; further: nearly all actives have a fitted effect of over 40% in size; further: potency means the concentration at half of the fitted maximal effect)
How it was run: (§3)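 CellTiter-Glo luminescence after 48 h exposure gives viability, scaled between DMSO-only (100%) and media-only (0%) controls. Library compounds are pinned onto 500 myeloma cells per well, incubated at 37C with 5% CO2.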

[7] = Quantitative High-Throughput drug screen in 47 multiple myeloma cell lines against the NCATS MIPE library collection: ARD_JJKsccE7 cell viability assay (AID 1918929; further: potency means the concentration at half of the fitted maximal effect)
How it was run: as §2

[8] = Quantitative High-Throughput drug screen in 47 multiple myeloma cell lines against the NCATS MIPE library collection: KMM1_JCRB cell viability assay (AID 1918960); further: nearly all actives have a fitted effect of over 30% in size; further: potency means the concentration at half of the fitted maximal effect
How it was run: as §3

[9] = Quantitative High-Throughput drug screen in 47 multiple myeloma cell lines against the NCATS MIPE library collection: Karpas620_DSMZ cell viability assay (AID 1918959); further: nearly all actives have a fitted effect of over 30% in size; further: potency means the concentration at half of the fitted maximal effect
How it was run: as §1

[10] = Quantitative High-Throughput drug screen in 47 multiple myeloma cell lines against the NCATS MIPE library collection: Karpas417_ECACC cell viability assay (AID 1918961); details: Karpas417 myeloma viability, CellTiter-Glo ATP luminescence, 48 h; viability (% of DMSO): at 45.8 µM (top of the series); further: potency means the concentration at half of the fitted maximal effect
How it was run: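 Viability readout: CellTiter-Glo luminescence following 5 min room-temperature incubation with reagent. Prior exposure: 48 h, 37C, humidified 5% CO2, 500 cells per well.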

Measured: Potency

FC(F)c1nc2ccccc2n1-c1nc(N2CCOCC2)nc(N2CCOCC2)n1
inactive: [1]
active: [2] 743 nM | [3] 66.2 nM | [4] 743 nM | [5] 209 nM | [6] 166 nM

Cc1cncc2cccc(S(=O)(=O)N3CCCN(C(=O)CN)C[C@@H]3C)c12
inactive: [1] | [8]
active: [4] 23500 nM | [5] 10500 nM | [7] 16600 nM

c1cncc(CN2CCC(n3ncc4c(N5CCOCC5)nc(-c5ccc6[nH]ccc6c5)nc43)CC2)c1
active: [2] 4690 nM | [3] 743 nM | [4] 5900 nM | [6] 3320 nM
inactive: [1] | [9]

c1ccc2c(Oc3nc(Nc4ccc(N5CCOCC5)cc4)c4ncn(C5CCCCC5)c4n3)cccc2c1
inactive: [1] | [2] | [9]

C=C1C(=CC=C2CCC[C@]3(C)[C@@H]([C@H](C)CCCC(C)(C)O)CC[C@@H]23)C[C@@H](O)C[C@@H]1O
active: [2] 14800 nM | [3] 9350 nM | [4] 2350 nM

COc1cc([C@@H]2c3cc4c(cc3[C@H](O)[C@H]3COC(=O)[C@@H]23)OCO4)cc(OC)c1OC
active: [2] 29.6 nM | [3] 166 nM | [4] 590 nM | [5] 26.4 nM | [6] 52.6 nM | [7] 59 nM

COc1cc2c(Nc3ccc(Cl)c(Cl)c3F)ncnc2cc1OCC1C[C@@H]2CN(C)C[C@H]2C1
active: [2] 14800 nM | [3] 2350 nM | [4] 2960 nM | [5] 8330 nM | [6] 8330 nM | [7] 13200 nM | [9] 4180 nM

CC(=O)N1CCN(c2ccc(OCc3nn(C)c(C)c3-c3cccc4c(CCCOc5cccc6ccccc56)c(C(=O)O)n(Cc5cccnc5)c34)cc2)CC1
active: [2] 10500 nM | [3] 332 nM | [4] 105 nM | [5] 52.6 nM | [6] 10500 nM | [7] 118 nM | [9] 1870 nM | [8] 1180 nM

C[C@H](NCc1ccc2c(c1)nc(NC(=O)c1ccc(-c3cn[nH]c3)s1)n2CCc1ccccc1)C(C)(C)C
active: [2] 1050 nM | [3] 662 nM | [4] 1050 nM | [5] 662 nM | [6] 1320 nM | [7] 526 nM | [9] 743 nM | [8] 833 nM

CCS(=O)(=O)Nc1ccc2[nH]c(O)c(C(=Nc3ccc(CN4CCCCC4)cc3)c3ccccc3)c2c1
active: [2] 18700 nM | [3] 52.6 nM | [4] 6620 nM | [5] 148 nM | [6] 743 nM | [7] 469 nM | [9] 1480 nM | [8] 3720 nM

C=Cc1c(C)c2cc3nc(cc4[nH]c(cc5nc(cc1[nH]2)C(C)=C5CCC(=O)O)c(CCC(=O)OC)c4C)[C@@]1(C)C3=CC=C(C(=O)OC)[C@H]1C(=O)OC
active: [2] 662 nM | [3] 132 nM | [4] 37.2 nM | [5] 93.5 nM | [6] 743 nM | [7] 296 nM | [9] 187 nM

O=C1NCCc2[nH]c(-c3ccncc3)cc21
active: [2] 1870 nM | [3] 2960 nM | [4] 1870 nM | [5] 1660 nM | [6] 5900 nM | [7] 4180 nM | [9] 2350 nM | [8] 1050 nM

CC(=O)OCC(=O)[C@@]1(O)CC[C@H]2[C@@H]3CCC4=CC(=O)CC[C@]4(C)[C@@H]3C(=O)C[C@@]21C
not listed: [1] | [10]
inactive: all other assays above

C=CCNc1c(O)cc2c(O)c1C[C@@H](C)C[C@H](OC)[C@@H](O)[C@@H](C)C=C(C)[C@H](OC(N)=O)[C@@H](OC)C=CC=C(C)C(=O)N2
active: [2] 372 nM | [3] 469 nM | [4] 1050 nM | [5] 148 nM | [6] 148 nM | [7] 74.3 nM | [9] 1180 nM | [8] 372 nM | [10] 74.3 nM

Oc1cc2c(cc1O)C1c3ccc(O)c(O)c3OCC1(O)C2 (stereo not drawn)
not listed: [1] | [8] | [10]
inactive: all other assays above

COc1cccc2c1C(=O)c1c(O)c3c(c(O)c1C2=O)C[C@@](O)(C(=O)CO)C[C@@H]3O[C@H]1C[C@H](N)[C@@H](O)[C@H](C)O1
active: [2] 743 nM | [3] 209 nM | [4] 590 nM | [5] 1180 nM | [6] 469 nM | [7] 2640 nM | [9] 2350 nM | [8] 2090 nM

CNC(=O)c1ccc(Nc2cc(Nc3ccccc3S(=O)(=O)C(C)C)c3cc[nH]c3n2)nc1
active: [2] 4690 nM | [3] 662 nM | [4] 6620 nM | [5] 2090 nM | [6] 18700 nM | [7] 1870 nM | [9] 1320 nM | [8] 1480 nM

C[C@@H]1CC[C@@]2(OC1)OC1CC3C4CC=C5CC(O)CCC5(C)C4CCC3(C)C1[C@@H]2C (stereo partly drawn)
not listed: [1] | [10]
inactive: all other assays above
